Test results: PubChem BioAssay
The source made the active and inactive calls.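 Rule for the calls, unless noted: active = normalized viability below 100% at a tested concentration; inactive = the rest.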

What was measured:
[1] = drug combination growth inhibition, ovarian cancer – cell-based, oncology-focused library, rucaparib conditional, profiling panel (AID 1508598); conditions: patient-derived ovarian cancer cells, CellTiter-Glo viability, 144 h, hits give low values
[2] = biological target: NAD(+) hydrolase SARM1 (Homo sapiens) (UniProt Q6SZW1); experiment: blocking NAD cleavage by SARM1 SAM-TIR – cell lysate, NAD-Glo luminescence (AID 1508614;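 active = compound whose remaining NAD level is above about 45 nM, limit read from the data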;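 note: higher remaining NAD means stronger inhibition of SARM1 NADase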); conditions: SAM-TIR HEK293T lysate NADase, at 1 µM, hits give high values
[3] = at 0.000305 µM, OCI-C5x cells, with rucaparib 10 µM, 100% = cells with rucaparib alone
[4] = at 0.000305 µM, OCI-C5x cells, without rucaparib
[5] = at 0.000305 µM, OCI-P5x cells, with rucaparib 20 µM, 100% = cells with rucaparib alone
[6] = at 0.000305 µM, OCI-P5x cells, without rucaparib
[7] = at 0.00122 µM, OCI-C5x cells, with rucaparib 10 µM, 100% = cells with rucaparib alone
[8] = at 0.00122 µM, OCI-C5x cells, without rucaparib
[9] = at 0.00122 µM, OCI-P5x cells, with rucaparib 20 µM, 100% = cells with rucaparib alone
[10] = at 0.00122 µM, OCI-P5x cells, without rucaparib
[11] = at 0.00488 µM, OCI-C5x cells, with rucaparib 10 µM, 100% = cells with rucaparib alone
[12] = at 0.00488 µM, OCI-C5x cells, without rucaparib
[13] = at 0.00488 µM, OCI-P5x cells, with rucaparib 20 µM, 100% = cells with rucaparib alone
[14] = at 0.00488 µM, OCI-P5x cells, without rucaparib
[15] = at 0.0195 µM, OCI-C5x cells, with rucaparib 10 µM, 100% = cells with rucaparib alone
[16] = at 0.0195 µM, OCI-C5x cells, without rucaparib
[17] = at 0.0195 µM, OCI-P5x cells, with rucaparib 20 µM, 100% = cells with rucaparib alone
[18] = at 0.0195 µM, OCI-P5x cells, without rucaparib
[19] = at 0.0781 µM, OCI-C5x cells, with rucaparib 10 µM, 100% = cells with rucaparib alone
[20] = at 0.0781 µM, OCI-C5x cells, without rucaparib
[21] = at 0.0781 µM, OCI-P5x cells, with rucaparib 20 µM, 100% = cells with rucaparib alone
[22] = at 0.0781 µM, OCI-P5x cells, without rucaparib
[23] = at 0.313 µM, OCI-C5x cells, with rucaparib 10 µM, 100% = cells with rucaparib alone
[24] = at 0.313 µM, OCI-C5x cells, without rucaparib
[25] = at 0.313 µM, OCI-P5x cells, with rucaparib 20 µM, 100% = cells with rucaparib alone
[26] = at 0.313 µM, OCI-P5x cells, without rucaparib
[27] = at 1.25 µM, OCI-C5x cells, with rucaparib 10 µM, 100% = cells with rucaparib alone
[28] = at 1.25 µM, OCI-C5x cells, without rucaparib
[29] = at 1.25 µM, OCI-P5x cells, with rucaparib 20 µM, 100% = cells with rucaparib alone
[30] = at 1.25 µM, OCI-P5x cells, without rucaparib
[31] = at 5 µM, OCI-C5x cells, with rucaparib 10 µM, 100% = cells with rucaparib alone
[32] = at 5 µM, OCI-C5x cells, without rucaparib
[33] = at 5 µM, OCI-P5x cells, with rucaparib 20 µM, 100% = cells with rucaparib alone
[34] = at 5 µM, OCI-P5x cells, without rucaparib

Chain of NAD(+) hydrolase SARM1 (Homo sapiens) (Q6SZW1 whole entry, looked up): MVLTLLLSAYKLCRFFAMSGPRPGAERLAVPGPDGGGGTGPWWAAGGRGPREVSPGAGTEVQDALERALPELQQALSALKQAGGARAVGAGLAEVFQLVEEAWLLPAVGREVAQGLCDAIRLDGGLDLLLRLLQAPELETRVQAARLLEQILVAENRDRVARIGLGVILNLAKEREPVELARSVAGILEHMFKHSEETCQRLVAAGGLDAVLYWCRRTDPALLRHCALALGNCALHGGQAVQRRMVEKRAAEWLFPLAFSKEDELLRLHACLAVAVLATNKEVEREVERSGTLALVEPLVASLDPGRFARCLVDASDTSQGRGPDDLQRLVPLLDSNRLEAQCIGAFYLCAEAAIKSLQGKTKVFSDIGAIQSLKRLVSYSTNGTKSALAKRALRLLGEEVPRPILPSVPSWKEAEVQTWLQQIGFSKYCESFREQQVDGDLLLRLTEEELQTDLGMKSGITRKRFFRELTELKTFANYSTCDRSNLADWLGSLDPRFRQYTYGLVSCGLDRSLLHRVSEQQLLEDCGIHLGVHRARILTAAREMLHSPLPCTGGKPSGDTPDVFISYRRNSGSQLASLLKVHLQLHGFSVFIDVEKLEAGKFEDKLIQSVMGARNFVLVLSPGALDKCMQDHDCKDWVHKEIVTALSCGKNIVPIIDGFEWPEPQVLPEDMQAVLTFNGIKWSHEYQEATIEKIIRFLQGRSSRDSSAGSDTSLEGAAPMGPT

CC(=O)O[C@@]1(C(C)=O)CC[C@H]2[C@@H]3C[C@H](C)C4=CC(=O)CC[C@]4(C)[C@@H]3CC[C@@]21C
inactive: viability [1, 3] 108% | viability [1, 4] 122% | viability [1, 6] 101% | viability [1, 7] 113% | viability [1, 8] 120% | viability [1, 9] 101% | viability [1, 10] 103% | viability [1, 11] 122% | viability [1, 12] 119% | viability [1, 13] 103% | viability [1, 14] 107% | viability [1, 15] 114% | viability [1, 16] 118% | viability [1, 17] 104% | viability [1, 18] 113% | viability [1, 19] 106% | viability [1, 20] 114% | viability [1, 22] 111% | viability [1, 23] 122% | viability [1, 24] 118% | viability [1, 25] 102% | viability [1, 26] 110% | viability [1, 27] 107% | viability [1, 28] 120% | viability [1, 29] 106% | viability [1, 30] 111% | viability [1, 31] 105% | viability [1, 32] 121% | viability [1, 34] 105%
active: viability [1, 5] 94.9% | viability [1, 21] 94% | viability [1, 33] 92.5%

CO[C@H]1C[C@H](O[C@@H]2/C(C)=C\C[C@@H]3C[C@@H](C[C@]4(C=C[C@H](C)[C@@H](C(C)C)O4)O3)OC(=O)[C@@H]3C=C(C)[C@@H](O)[C@H]4OC/C(=C/C=C\[C@@H]2C)[C@]43O)O[C@@H](C)[C@H]1O[C@H]1C[C@@H](OC)[C@H](NC(C)=O)[C@H](C)O1
inactive: remaining NAD [2] 10 nM

Cc1[nH]c(C=C2C(=O)Nc3ccc(S(=O)(=O)Cc4c(Cl)cccc4Cl)cc32)c(C)c1C(=O)N1CCC[C@@H]1CN1CCCC1
active: viability [1, 5] 74% | viability [1, 6] 47.4% | viability [1, 9] 87.5% | viability [1, 10] 57.1% | viability [1, 17] 93.6% | viability [1, 18] 91.6% | viability [1, 21] 96% | viability [1, 22] 89.5% | viability [1, 25] 93% | viability [1, 26] 94.4% | viability [1, 29] 90.6% | viability [1, 30] 87% | viability [1, 33] 1.25% | viability [1, 34] 52.5%
inactive: viability [1, 3] 124% | viability [1, 4] 124% | viability [1, 7] 122% | viability [1, 8] 115% | viability [1, 11] 116% | viability [1, 12] 121% | viability [1, 13] 105% | viability [1, 14] 101% | viability [1, 15] 107% | viability [1, 16] 111% | viability [1, 19] 106% | viability [1, 20] 113% | viability [1, 23] 123% | viability [1, 24] 110% | viability [1, 27] 122% | viability [1, 28] 136% | viability [1, 31] 109% | viability [1, 32] 116%

CC1=C(/C=C/C(C)=C\C=C\C(C)=C/C(=O)O)C(C)(C)CCC1
inactive: viability [1, 3] 112% | viability [1, 4] 108% | viability [1, 7] 115% | viability [1, 8] 105% | viability [1, 11] 111% | viability [1, 12] 109% | viability [1, 14] 101% | viability [1, 15] 103% | viability [1, 16] 106% | viability [1, 19] 105% | viability [1, 20] 109% | viability [1, 23] 108% | viability [1, 24] 106% | viability [1, 27] 103% | viability [1, 28] 105% | viability [1, 32] 104%
active: viability [1, 5] 94.7% | viability [1, 6] 87.1% | viability [1, 9] 78.9% | viability [1, 10] 65.9% | viability [1, 13] 81.7% | viability [1, 17] 99% | viability [1, 18] 97.6% | viability [1, 21] 96.7% | viability [1, 22] 97.6% | viability [1, 25] 93.9% | viability [1, 26] 96.4% | viability [1, 29] 92.6% | viability [1, 30] 92.3% | viability [1, 31] 96.2% | viability [1, 33] 84.1% | viability [1, 34] 82.8%

COc1cccc(-c2cc(F)ccc2[C@H]2Cc3nc(N)nc(C)c3C(=O)N2)n1
active: viability [1, 13] 53.5% | viability [1, 14] 34.2% | viability [1, 15] 93.9% | viability [1, 16] 41.2% | viability [1, 17] 16.9% | viability [1, 18] 8.17% | viability [1, 19] 23.6% | viability [1, 20] 13.1% | viability [1, 21] 10.3% | viability [1, 22] 7.46% | viability [1, 23] 11.3% | viability [1, 24] 8.63% | viability [1, 25] 6.73% | viability [1, 26] 5.16% | viability [1, 27] 10.2% | viability [1, 28] 7.01% | viability [1, 29] 5.14% | viability [1, 30] 4.54% | viability [1, 31] 9.37% | viability [1, 32] 7.01% | viability [1, 33] 4.5% | viability [1, 34] 3.25%
inactive: viability [1, 3] 108% | viability [1, 4] 122% | viability [1, 5] 108% | viability [1, 6] 113% | viability [1, 7] 117% | viability [1, 8] 135% | viability [1, 9] 101% | viability [1, 10] 112% | viability [1, 11] 134% | viability [1, 12] 141%
